# High-throughput results (PubChem)
# A selection: hits, their analogues and other compounds. The true share with any hit is near 19%.
# Pf growth 96h = Primary qHTS for delayed death inhibitors of the malarial parasite plastid, 96 hour incubation; P. falciparum luciferase reporter growth, 96 h; Potency, µM (series often up to 28.7 µM), for inactives: at the top dose activity change, negative = inhibition, actives largely listed as inhibitors; 320,000 compounds, 6.9% hits; AID 504834, 2011; further: potency means the concentration at half of the fitted maximal effect; on the % scale 0 is the no-effect control and ±100 the full control effect
#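 Two parasite generations (96 h, 37 C, 5% CO2) of compound exposure in infected erythrocytes (0.05% parasitemia, 2% hematocrit). Luciferase-reporter P. falciparum; decreased luminescence indicates inhibited growth, aimed at apicoplast-acting delayed death.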
# AMA1-RON2 inh = qHTS for Inhibitors of AMA1-RON; Towards Development of Antimalarial Drug Lead: Primary Screen; Plasmodium falciparum AMA1 (3D7) - RON2 peptide interaction; AlphaScreen AMA1-biotinylated RON2 peptide binding; Potency, µM (top dose mostly 58.2 µM), for the others: at the highest dose activity change, negative = inhibition, actives largely listed as inhibitors; 360,000 compounds, 0.2% hits; AID 720542, 2013;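 further: potency means the concentration at half of the fitted maximal effect; 0% = vehicle wells and -100% = peptide control; nearly all actives have a fitted effect of over 45% in size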
#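 AMA1 (3D7) with his tag at 25 nM final met compounds first, then biotinylated RON2 peptide at 25 nM; detection used donor plus acceptor beads, 10 µg/mL apiece, read by AlphaScreen after 30 min at room temperature.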
# Pf growth 48h = Primary qHTS for delayed death inhibitors of the malarial parasite plastid, 48 hour incubation; P. falciparum luciferase growth in erythrocytes, 48 h; 310,000 compounds, 5.9% hits; Potency, µM (top dose mostly 28.7 µM), without a hit: at the highest dose activity change, negative = inhibition, actives largely listed as inhibitors; further: potency means the concentration at half of the fitted maximal effect; on the % scale 0 is the no-effect control and ±100 the full control effect
#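 Compounds are pin-transferred into medium, infected erythrocytes (2% hematocrit, 0.1% parasitemia final) are added, and plates sit one parasite generation at 37 C in 5% CO2. Detection reagent is then added and luminescence measured.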
# SARS PLpro yeast = qHTS of Yeast-based Assay for SARS-CoV PLP; S. cerevisiae expressing SARS-CoV PLpro, growth rescue; 330,000 compounds, 0.19% hits; AID 485353, 2010; Potency, µM (series often up to 32.9 µM), without a hit: at the top dose activity, positive = growth rescue, hits mostly activators; calls by dose curve; further: potency means the concentration at half of the fitted maximal effect; 0% is about no effect; nearly all actives have a fitted effect of over 55% in size
# Cycloheximide cs = Cycloheximide Counterscreen for Small Molecule Inhibitors of Shiga Toxin. cell reporter, cycloheximide protein synthesis inhibition counterscreen. max response, %. AID 2314, 2010. 300,000 compounds, 12% hits; in the data active means max response mostly above about 13%, no sharp cut-off; inactive means mostly below about 14%; further: read at 38.3 µM for the half of the compounds with a filed dose; 0% is about no effect
# Shiga toxin inh = A qHTS for Small Molecule Inhibitors of Shiga Toxin; Vero cells, Shiga toxin protein synthesis inhibition reporter; inhibition, % at 38.7 µM; 290,000 compounds, 9.2% hits; AID 2315, 2010; in the data active means inhibition mostly above about 28%, no sharp cut-off; inactive means mostly below about 43%; further: 0% is about no effect
# An asterisk follows results filed as active; ? = inconclusive; · = no result given; + = active, no number. Unless noted, the call rests on the fitted dose curve; in most records, active means well fitted curve in the direction sought with a large enough effect; inconclusive means small, poorly fitted or top-dose-only effect, or another doubt; inactive means no such curve, though single readings can be large; an effect the other way counts as inactive or inconclusive.
SMILES,Pf growth 96h,AMA1-RON2 inh,Pf growth 48h,SARS PLpro yeast,Cycloheximide cs,Shiga toxin inh
N#CC1=C(N)N(c2ccc(Oc3ccccc3)cc2)C(=O)C1,?,18%,?,1%,-2,-1
COc1cccc(CNc2nc3cc(-c4ccc(C(=O)N5CCN(C)CC5)cc4)sc3c(=O)n2C)c1,·,-12%,·,·,·,·
COc1ccccc1NC(=O)NC1CCS(=O)(=O)C1 (configuration not stated),56%,5%,39%,-1%,-3,-8
CC(C)N1C(=O)CN(C2CCCCCC2)C(=O)C1c1ccccc1F (configuration not stated),?,-3%,?,-1%,60*,187*
O=C(N/N=C/c1ccccc1OCC(=O)N1CCCC1)C(=O)Nc1ccccc1F,48%,35%,48%,-3%,33*,+
O=C(O)CCn1c(=O)sc2ccccc21,9%,29%,?,3%,7,-9
CCOC(=O)C1(Cc2cccc(Cl)c2)CCCN(C(=O)CN2C(=O)CSC2=O)C1 (configuration not stated),25%,-7%,6%,0%,36*,46*
O=C1CSC(c2ccccc2[N+](=O)[O-])N1c1cccc(F)c1 (configuration not stated),2.3µM*,14%,-8%,0%,8,-4
Clc1cc(Br)ccc1NCc1cccnc1,-14%,9%,0%,-8%,14,3
O=C(CC1OC(=O)c2ccccc21)Nc1ccc(Cl)c(S(=O)(=O)N2CCCCC2)c1 (configuration not stated),4%,-22%,-24%,·,·,·
Cc1ccc(N2NC(=O)/C(=C\c3cc4c(cc3[N+](=O)[O-])OCO4)C2=O)cc1C,0%,-10%,10µM*,14%,-1,-12
COc1ccc(CC(=O)Nc2ccc(-c3cn4ccccc4n3)cc2)cc1,·,5%,70%,6%,25*,112*
Cc1cc(/C=C(\C#N)C(=O)Nc2ccc(Cl)cc2)c(C)n1-c1ccc(N2CCOCC2)c([N+](=O)[O-])c1,7.4µM*,0%,12µM*,3%,-4,-3
Cc1nc2c(OCc3ccc(F)c(F)c3)cccn2c1N(C)C(=O)CCC1CCCC1,·,-12%,·,·,·,·
O=C(COc1ccc(S(=O)(=O)N2CCOCC2)cc1)Nc1ccc2c(c1)OCCO2,·,-11%,?,-2%,-1,-14
Cc1ccc(-c2nc(CN3CCCCC3)cc(CN3CCCCC3)c2O)cc1,?,-19%,0.83µM*,-1%,-2,12
COc1ccc2nc(C)cc(N3CCN(S(=O)(=O)c4ccccc4F)CC3)c2c1,9.3µM*,-3%,?,-15%,·,·
COc1ccc(-c2nsc3c(N4CCCCC4C)ncnc23)cc1 (configuration not stated),-13%,51%,-8%,-2%,14,3
CCCCn1c(N)c(N(CC(C)C)C(=O)CCN2C(=O)C3CC=CCC3C2=O)c(=O)[nH]c1=O (configuration not stated),·,-8%,·,·,·,·
CCN(c1ccccc1)S(=O)(=O)c1ccc(C(=O)Nc2ncccc2C)cc1,-1%,9%,?,2%,·,·
C/C(=N\NC(=O)C1=NNC(=O)C1C)c1cccs1 (configuration not stated),3%,35%,0%,-6%,34*,90*
Cn1ncc([N+](=O)[O-])c1C(=O)Nc1cccc2ccccc12,2.3µM*,-11%,16%,-1%,-4,-25
CCCc1nc2c(C)ccc(C)c2c(N)c1CC,9.3µM*,-12%,13µM*,5%,1,-10
O=c1[nH]c(C2CCN(S(=O)(=O)c3ccc(S(=O)(=O)NC4CC4)cc3)CC2)nc2c1nnn2Cc1ccc(F)cc1,?,-24%,?,2%,-6,-3
CCOC(=O)c1sc(=S)n(-c2ccccc2OC)c1N,6.6µM*,-10%,-14%,-26%,1,-8
SMILES,Pf growth 96h,AMA1-RON2 inh,Pf growth 48h,SARS PLpro yeast,Cycloheximide cs,Shiga toxin inh
O=C(N/N=C\c1cccnc1)c1ccc(Cl)cc1Cl,?,53%,-15%,0%,31*,54*
NC1=NC[C@@H](Cc2ccc(O)cc2)N1CCc1cccc2ccccc12,1.9µM*,8%,5.9µM*,-1%,1,19
NC(=O)c1cc([N+](=O)[O-])ccc1NCCN1C(=O)c2ccccc2C1=O,-29%,·,2%,1%,23*,65*
CC(C)Nc1nc(NNc2nc(Cl)nc(NC(C)(C)C)n2)nc(NC(C)C)n1,13µM*,94%,?,1%,-1,-7
Cc1ccc(-c2cccc(C3CC=CC4C3C(=O)N(Cc3ccccc3)C4c3ccc4ccccc4c3)c2)cc1 (configuration not stated),?,9%,?,-1%,6,-6
CN(C)CC1CC/C(=C\c2ccc(O)cc2)C1=O (configuration not stated),·,16%,·,·,·,·
O=C(CSc1nnc(C2CCCCC2)o1)N1CCCCC1,30%,0%,13%,2%,31*,81*
O=C(NC(=O)c1c(F)cccc1F)O/N=C1\CCCc2occc21,22%,-4%,2.3µM*,2%,-3,-2
CCOC(=O)CN1CC23C=CC(O2)C(C(=O)Nc2ccc(C(C)=O)cc2)C3C1=O (configuration not stated),12µM*,0%,-1%,7%,1,7
N#C/C(=C\c1c(Oc2ccccc2F)nc2ccccn2c1=O)C(=O)NC1CCS(=O)(=O)C1 (configuration not stated),9.3µM*,-4%,?,0%,-1,3
CCc1[nH]nc(C(=O)N2CCCC(N3CCN(c4ccccc4C)CC3)C2)c1C (configuration not stated),?,-14%,?,9%,6,5
CCc1nonc1NC(=O)c1oc2c(C)c(C)ccc2c1C,14%,3%,?,-3%,2,3
Cc1cccc(CN(C)C[C@H]2OCc3cnnn3CCCC(=O)N([C@H](C)CO)C[C@@H]2C)c1,·,-13%,·,·,·,·
CC1CN(CCOc2ccc(F)cc2)CC(C)O1 (configuration not stated),-4%,20µM*,-9%,-1%,-3,·
COc1cccc(C(C(=O)NCc2ccccc2)N(C(=O)c2csnn2)C2CC2)c1 (configuration not stated),-1%,-1%,13%,1%,-2,-3
COc1cc(C2c3cc4c(cc3OC(C)(N3CCCC3)C2C)OCO4)cc(OC)c1OC (configuration not stated),·,-12%,·,·,·,·
COc1ccc2c(Cl)c(C(=O)NCC3CCCO3)sc2c1Cl (configuration not stated),-8%,·,-1%,11%,20*,23
O=C(NC(=S)NC1CCCC1)c1ccccc1Br,?,15%,-21%,28%,-1,9
CC1(C)C(=O)Nc2ccccc2N1C(=O)COC(=O)COc1ccc(C#N)cc1,9%,-9%,36%,-1%,1,4
Cc1cc(C)c(C(=O)COc2cccnc2[N+](=O)[O-])cc1C,·,-10%,6%,3%,5,-11
O=C(Nc1ccc2c(c1)OCO2)C1CCCCC1,?,5%,31%,-2%,33*,38*
